We go through 22 molecules from PubChem BioAssay (NCI).

The panel holds about 83,000 compounds, 20% with a hit somewhere; the sample as a whole holds those more often.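 96-well plates, one dose, 48 hours. Percent growth reported; active if below 10.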 A number with no mark means an inactive call. Calls of active or inactive are those of the source.

Common to all, as to assay: NCI-60 one-dose screen, 48 h (100 = growth as untreated, 0 = no growth, -100 = all killed)
Common to all, as to conditions: 10 µM unless noted

For test [1], the system named is HCT-15 colon.
Test [2] concerns HT29 colon.
The test system of test [3] is SNB-75 CNS.
Test [4] relates to SNB-19 CNS.
For test [5], the system named is U251 CNS.
Test [6] relates to PC-3 prostate.
The subject of test [7] is SK-MEL-5 melanoma.
Test [8] relates to UACC-62 melanoma.
The test system of test [9] is LOX IMVI melanoma.
For test [10], the system named is SK-MEL-28 melanoma.

For the molecule `NS(=O)(=O)c1ccc(-n2ncc3c(NC4CCCCC4)ncnc32)cc1`, the growth was 86.4% in [1]; 81.9% in [2]; 113% in [3]; 94.1% in [4]; 96.3% in [5]; 92.9% in test [6]. Moreover, the growth in test [7] was 88.1%; in [8], 97.2%; in test [9], 80.8%; in test [10], 98%.

With `C1=C(Cc2ccccc2)n2cnc3ncnc(c32)S1`, the growth in test [1] is 71.8%; in test [2], 55.7%; in test [3] it was 45.8%; in test [4], 94.1%; in test [5], 78.8%; in [6], 78.2%. In addition, the growth is 86.1% in [7], 54.5% in test [8], 9.31% (active) in [9] and 103% in test [10].

Regarding `COc1cc(/C=C/C(=O)c2c(C)n([O-])c3ccc(Cl)cc3[n+]2=O)cc(OC)c1OC`, the growth in [1] is 59%; in test [2], 102%; in test [3], 75.8%; in test [4] it was 83.1%; in [5], 80.1%; in [6] it was 89.5%. Also, the growth in test [7] was 47%; in test [8], 82.9%; in test [9] it was 68.9%; in test [10], 84%.

On to `CCN(CC)CCOCC[C@H]1CC[C@H]2[C@@H]3[C@H](C)Cc4cc(OS(N)(=O)=O)ccc4[C@H]3CC[C@]12C`, for which the growth is -37% (active) in test [1]; -63.8% (active) in test [2]; -42.7% (active) in [3]; -94.4% (active) in test [4]; -71% (active) in test [5]; -88.8% (active) in test [6]. For the same molecule, the growth in test [7] was -90.4% (active); in test [8], -79.7% (active); in [9], -65% (active); in [10], -91.1% (active).

With `CCSc1nc(-c2ccc(F)cc2)c(C#N)c(=O)[nH]1`, the growth in test [1] is 104%; in test [2], 106%; in test [3], 93.5%; in test [4], 107%; in test [5] it was 107%; in [6] it was 127%. The growth is 101% in [7], 97.5% in [8], 95.4% in test [9] and 108% in test [10].

On to `Nc1ccc2c(c1Br)Cc1ccccc1-2`, for which the growth was 69.9% in test [1]; 111% in [2]; 87.7% in test [3]; 98.9% in test [4]; 93.6% in test [5]; 83.4% in [6]. The growth in test [7] is 107%; in [8], 91%; in test [9], 90.5%; in test [10], 121%.

In the case of `CCCCc1ccc(C(N)=O)nc1`, the growth is 94.1% in test [1]; 109% in test [2]; 79.2% in [3]; 102% in [4]; 100% in test [5]; 98.7% in [6]. Moreover, the growth was 101% in [7], 93.1% in test [8], 89% in test [9] and -97.1% (active) in [10].

On to `O=C(COc1ccc(/C=C2\Oc3ccc4ccccc4c3C2=O)cc1)c1ccc(Cl)cc1`, for which the growth is 92% in test [1]; 87.2% in test [2]; 83% in test [3]; 98.3% in [4]; 94.7% in [5]; 93.8% in [6]. The growth in test [7] is 92.6%; in test [8], 94.3%; in [9], 53.7%; in [10], 112%.

Turning to `CCn1cnc(C[C@H](NC(=O)[C@H](CCCCNC(=O)Nc2cc(C(F)(F)F)cc(C(F)(F)F)c2)NC(=O)Nc2cc(C(F)(F)F)cc(C(F)(F)F)c2)C(=O)OC)c1`, the growth in [1] was 48.1% [100 µM]; in [2], -99.4% [100 µM] (active); in [3], -36.4% [100 µM] (active); in test [4] it was -36.5% [100 µM] (active); in test [5], -100% [100 µM] (active); in test [6], -38.5% [100 µM] (active). Besides, the growth in test [7] is -100% [100 µM] (active); in test [8], -88.3% [100 µM] (active); in test [9] it was -100% [100 µM] (active); in [10] it was -99.5% [100 µM] (active).

Take `COc1ccc(NC(=O)[C@@H]2C[C@H]2c2ccccc2)c(C(N)=O)c1`: the growth in test [1] is 89.5%; in test [2] it was 95.5%; in [3], 96.2%; in test [4], 96.3%; in test [5], 97.2%; in test [6], 90.2%. Besides, the growth in test [7] is 96.5%; in test [8], 95.7%; in [9], 93.6%; in test [10], 96.7%.

Turning to `C(=C1c2ccccc2-c2ccccc21)c1ccccn1`, the growth is 42.8% in test [1]; 17% in test [2]; 62.5% in [3]; 73.6% in test [4]; 50.4% in [5]; 78.1% in [6]. Moreover, the growth in [7] was 78.3%; in test [8], 52.9%; in test [9] it was 57.2%; in test [10] it was 81%.

Consider `COc1ccc2c3c(ccc2c1)C(=O)/C(=C\O)CC3`, for which the growth is 87.3% in test [1]; 103% in test [2]; 91.9% in test [3]; 103% in test [4]; 82.6% in [5]; 88.2% in [6]. For the same molecule, the growth in test [7] was 103%; in test [8], 107%; in test [9], 87.1%; in [10] it was 128%.

As for `COc1ccc(C(=O)/C=C/c2cccc(Nc3ccnc4cc(Cl)ccc34)c2)cc1`, the growth in test [1] was 30.6%; in test [2], 1.05% (active); in test [3], -1.22% (active); in [4], 51.3%; in test [5], 8.83% (active); in test [6], 33.7%. Further, the growth in [7] is 7.89% (active); in [8] it was 27.8%; in [9], 6.49% (active); in [10], 44.6%.

Take `Cc1cc(-c2ccccc2)cc(C)n1`: the growth in test [1] is 105%; in [2], 99%; in test [3] it was 86.1%; in [4] it was 99.4%; in test [5], 103%; in test [6], 96.6%. Also, the growth in test [7] is 106%; in test [8], 103%; in test [9], 96.9%; in test [10], 107%.

As for `CC[C@H]1CN2CCc3cc(OC)c(OC)cc3C2C[C@@H]1CC1NCCc2cc(OC)c(OC)cc21` (stereo not given in full), the growth in test [1] is -18% (active); in test [2], -14.5% (active); in [3], -52.2% (active); in test [4] it was -6.47% (active); in test [5] it was -10.2% (active); in test [6] it was -12% (active). Also, the growth is -88.7% (active) in test [7], -82% (active) in [8], -27.8% (active) in test [9] and -14.4% (active) in [10].

Consider `COC(=O)C1=CCC(n2cnc3c(N)ncnc32)O1` (stereo not given), for which the growth in [1] was 109%; in test [2], 103%; in test [3], 98.1%; in [4] it was 104%; in test [5], 104%; in [6], 98%. Besides, the growth was 104% in test [7], 92.8% in test [8], 96.4% in test [9] and 115% in [10].

As to `COc1cc(/C=C/C(=O)CC(=O)/C=C/c2ccc(OC(=O)C3C4CC5CC(C4)CC3C5)c(OC)c2)ccc1OC(=O)C1C2CC3CC(C2)CC1C3` (stereo not given), the growth in [1] is 135%; in test [2], 105%; in test [3], 107%; in test [4], 106%; in test [5], 111%; in test [6], 82.8%. Besides, the growth in test [7] is 110%; in [8], 114%; in [9], 108%; in test [10] it was 131%.

For the molecule `C1CCC(C(CC2CCCCN2)C2CCCCC2)CC1` (stereo not given), the growth in test [1] is 25%; in test [2], -53.8% (active); in test [3] it was 7.79% (active); in test [4], 13.2%; in test [5], -61.3% (active); in test [6], 23.9%. The growth was -94.3% (active) in test [7], -7.18% (active) in [8], -95.5% (active) in test [9] and -84.8% (active) in test [10].

For `O=C(Nc1nn2c(-c3cc(C(F)(F)F)cc(C(F)(F)F)c3)nnc2s1)C1CCCC1`, the growth in test [1] was 13.6%; in test [2] it was -28.7% (active); in test [3], 37.9%; in test [4] it was 26.6%; in test [5], 4.37% (active); in test [6], 8.85% (active). The growth in test [7] is -69.6% (active); in test [8], 7.5% (active); in test [9], 13.1%; in test [10], 30.4%.

Consider `O=C(NCCCl)NCCN1c2nc3ccccc3cc2Sc2cc3ccccc3nc21`, for which the growth in test [1] was 51.9%; in test [2], 36.2%; in [3], -5.93% (active); in test [4], 63.9%; in test [5], 34.8%; in test [6], 25.3%. The growth in [7] was 9.61% (active); in test [8] it was 47.4%; in test [9], 49.7%; in test [10], 86.4%.

For `CC(C)Sc1nc(-c2ccc(Br)cc2)c(C#N)c(N2CCCCC2)n1`, the growth in [1] was 96.2%; in [2], 94.5%; in [3], 99.4%; in [4], 105%; in [5] it was 99.9%; in test [6], 97.5%. In addition, the growth in test [7] is 101%; in test [8], 82.6%; in test [9] it was 108%; in [10] it was 105%.

Consider `C/C=C(/C(=C/C)c1ccc(O)cc1)c1ccc(O)cc1`, for which the growth in test [1] was 31.7%; in test [2], 38.6%; in [3], 9.32% (active); in [4], 34.6%; in test [5] it was 32.8%; in test [6] it was 46.2%. The growth is 5.64% (active) in [7], 31.2% in [8], 39.1% in [9] and 52.4% in test [10].
